Measurements taken from PubChem BioAssay (NCI).
Values joined by “and” are separate entries in the source; they are usually repeats but may differ in a detail not shown here. Equal entries are not always repeated. The panel holds about 83,000 compounds, 20% with a hit somewhere; the sample as a whole holds those more often.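 48-hour exposure, single concentration, 96-well plates; percent growth endpoint where 0 means no net growth. Active: below 10.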 Active and inactive are the calls of the source.

system: SR leukemia; experiment: NCI-60 one-dose screen, 48 h (100 = growth as untreated, 0 = no growth, -100 = all killed); details: 10 µM

| SMILES | growth |
| --- | --- |
| COc1ccc2sc3cccc(NCCN(C)C)c3c(=O)c2c1 | -31.7% (active) |
| CN(Cc1cnc2nc(N)nc(N)c2n1)c1ccc(C(=O)N[C@@H](CCC(=O)O)C(=O)O)cc1 | 26.8% (inactive) |
| CC/C(=C(\c1ccccc1)c1ccc(OCCN(C)C)cc1)c1ccccc1 | -18.9% (active) |
| CC[C@@]1(O)C(=O)OCc2c1cc1n(c2=O)Cc2cc3c(CN(C)C)c(O)ccc3nc2-1 | -5.49% (active) |

system: RPMI-8226 leukemia; experiment: as above; details: 10 µM

| SMILES | growth |
| --- | --- |
| COc1ccc2sc3cccc(NCCN(C)C)c3c(=O)c2c1 | 70.2% (inactive) and -6.71% (active) |
| CN(Cc1cnc2nc(N)nc(N)c2n1)c1ccc(C(=O)N[C@@H](CCC(=O)O)C(=O)O)cc1 | 41.7% (inactive) |
| CC/C(=C(\c1ccccc1)c1ccc(OCCN(C)C)cc1)c1ccccc1 | -28.3% (active) |
| CC[C@@]1(O)C(=O)OCc2c1cc1n(c2=O)Cc2cc3c(CN(C)C)c(O)ccc3nc2-1 | -28.3% (active) |

system: OVCAR-8 ovarian; experiment: as above; details: 10 µM

| SMILES | growth |
| --- | --- |
| COc1ccc2sc3cccc(NCCN(C)C)c3c(=O)c2c1 | 40.9% (inactive) and 7.16% (active) |
| CC/C(=C(\c1ccccc1)c1ccc(OCCN(C)C)cc1)c1ccccc1 | 60.5% (inactive) |
| CC[C@@]1(O)C(=O)OCc2c1cc1n(c2=O)Cc2cc3c(CN(C)C)c(O)ccc3nc2-1 | 3.57% (active) |

system: OVCAR-5 ovarian; experiment: as above; details: 10 µM

| SMILES | growth |
| --- | --- |
| COc1ccc2sc3cccc(NCCN(C)C)c3c(=O)c2c1 | 53.1% (inactive) and 9.58% (active) |
| CN(Cc1cnc2nc(N)nc(N)c2n1)c1ccc(C(=O)N[C@@H](CCC(=O)O)C(=O)O)cc1 | 27.2% (inactive) |
| CC[C@@]1(O)C(=O)OCc2c1cc1n(c2=O)Cc2cc3c(CN(C)C)c(O)ccc3nc2-1 | 8.58% (active) and 13.8% (inactive) |

system: OVCAR-4 ovarian; experiment: as above; details: 10 µM

| SMILES | growth |
| --- | --- |
| COc1ccc2sc3cccc(NCCN(C)C)c3c(=O)c2c1 | 64.7% (inactive) and -8.94% (active) |
| CN(Cc1cnc2nc(N)nc(N)c2n1)c1ccc(C(=O)N[C@@H](CCC(=O)O)C(=O)O)cc1 | 105% (inactive) |
| CC/C(=C(\c1ccccc1)c1ccc(OCCN(C)C)cc1)c1ccccc1 | 46.3% (inactive) |
| CC[C@@]1(O)C(=O)OCc2c1cc1n(c2=O)Cc2cc3c(CN(C)C)c(O)ccc3nc2-1 | 14% (inactive) |

system: SK-OV-3 ovarian; experiment: as above; details: 10 µM

| SMILES | growth |
| --- | --- |
| COc1ccc2sc3cccc(NCCN(C)C)c3c(=O)c2c1 | 57.2% (inactive) and 3.91% (active) |
| CN(Cc1cnc2nc(N)nc(N)c2n1)c1ccc(C(=O)N[C@@H](CCC(=O)O)C(=O)O)cc1 | 56.2% (inactive) |
| CC/C(=C(\c1ccccc1)c1ccc(OCCN(C)C)cc1)c1ccccc1 | 76.8% (inactive) |
| CC[C@@]1(O)C(=O)OCc2c1cc1n(c2=O)Cc2cc3c(CN(C)C)c(O)ccc3nc2-1 | 10.6% (inactive) and 20.4% (inactive) |

system: IGROV1 ovarian; experiment: as above; details: 10 µM

| SMILES | growth |
| --- | --- |
| COc1ccc2sc3cccc(NCCN(C)C)c3c(=O)c2c1 | 41.2% (inactive) and -2.42% (active) |
| CN(Cc1cnc2nc(N)nc(N)c2n1)c1ccc(C(=O)N[C@@H](CCC(=O)O)C(=O)O)cc1 | 21% (inactive) |
| CC/C(=C(\c1ccccc1)c1ccc(OCCN(C)C)cc1)c1ccccc1 | 41.2% (inactive) |
| CC[C@@]1(O)C(=O)OCc2c1cc1n(c2=O)Cc2cc3c(CN(C)C)c(O)ccc3nc2-1 | 15.3% (inactive) |

system: OVCAR-3 ovarian; experiment: as above; details: 10 µM

| SMILES | growth |
| --- | --- |
| COc1ccc2sc3cccc(NCCN(C)C)c3c(=O)c2c1 | 61.6% (inactive) and 22.1% (inactive) |
| CN(Cc1cnc2nc(N)nc(N)c2n1)c1ccc(C(=O)N[C@@H](CCC(=O)O)C(=O)O)cc1 | 47.8% (inactive) |
| CC/C(=C(\c1ccccc1)c1ccc(OCCN(C)C)cc1)c1ccccc1 | 52.9% (inactive) |
| CC[C@@]1(O)C(=O)OCc2c1cc1n(c2=O)Cc2cc3c(CN(C)C)c(O)ccc3nc2-1 | -21.7% (active) and -9.74% (active) |

system: HS 578T breast; experiment: as above; details: 10 µM
Protocol: Growth inhibition of the HS 578T human tumor cell line is measured as a screen for anti-cancer activity. Cells are grown in 96 well plates and exposed to the test compound for 48 hours. Compounds are tested at a single concentration, which is 10^-5 M for most compounds. The reported endpoint is percent growth (GI% or GIPRCNT), where numbers from 0 - 100% represent growth inhibition, and numbers from -100% - 0 represent cell death. For example, a value of 40 represents 60% growth inhibition. A value of 0 means no net growth occurred over the course of the experiment. A value of -40 indicates 40% of cells at the beginning of the experiment died by the end of the experiment. A value of -100 means all cells are dead at the end of the experiment.
NCI-60 Human Tumor Cell Lines Screen was performed using the standard one-dose NCI protocol, which is described in more detail at https://dtp.cancer.gov/discovery_development/nci-60/default.htm.
Compounds with GIPRCNT values below 10 were considered active. Activity score was based on GIPRCNT using the following formula: […]
Score is 0 for GIPRCNT values of 100 or above, 50 for GIPRCNT values of 0, and 100 for GIPRCNT values of -100.

| SMILES | growth |
| --- | --- |
| COc1ccc2sc3cccc(NCCN(C)C)c3c(=O)c2c1 | 81.2% (inactive) and 8.98% (active) |
| CC/C(=C(\c1ccccc1)c1ccc(OCCN(C)C)cc1)c1ccccc1 | 60.5% (inactive) |
| CC[C@@]1(O)C(=O)OCc2c1cc1n(c2=O)Cc2cc3c(CN(C)C)c(O)ccc3nc2-1 | 28.5% (inactive) |

system: NCI/ADR-RES ovarian; experiment: as above; details: 10 µM

| SMILES | growth |
| --- | --- |
| COc1ccc2sc3cccc(NCCN(C)C)c3c(=O)c2c1 | 48.5% (inactive) and 14.7% (inactive) |
| CN(Cc1cnc2nc(N)nc(N)c2n1)c1ccc(C(=O)N[C@@H](CCC(=O)O)C(=O)O)cc1 | 7.09% (active) |
| CC/C(=C(\c1ccccc1)c1ccc(OCCN(C)C)cc1)c1ccccc1 | 43.2% (inactive) |
| CC[C@@]1(O)C(=O)OCc2c1cc1n(c2=O)Cc2cc3c(CN(C)C)c(O)ccc3nc2-1 | 13.9% (inactive) and 5.76% (active) |
